The source of these data is PubChem BioAssay AID1851 (National Center for Advancing Translational Sciences (NCATS), 2009).

The campaign covered roughly 16,000 compounds. About 5,800 (36%) were called active. Roughly 23% stayed inconclusive and do not appear here. Some of the results follow. Values without a mark were called inactive. The call rests on the fitted dose curve; in most records, active means well fitted curve in the direction sought with a large enough effect; inconclusive means small, poorly fitted or top-dose-only effect, or effect the other way; inactive means no such curve, though single readings can be large or run the other way.

As usually defined, the AC50 is the concentration at which the activity in the assay is half-maximal.
On the % scale 0 is the no-effect control and ±100 the full control effect.

Cytochrome P450 2C19 (Homo sapiens), sequence (P33261 whole entry, looked up): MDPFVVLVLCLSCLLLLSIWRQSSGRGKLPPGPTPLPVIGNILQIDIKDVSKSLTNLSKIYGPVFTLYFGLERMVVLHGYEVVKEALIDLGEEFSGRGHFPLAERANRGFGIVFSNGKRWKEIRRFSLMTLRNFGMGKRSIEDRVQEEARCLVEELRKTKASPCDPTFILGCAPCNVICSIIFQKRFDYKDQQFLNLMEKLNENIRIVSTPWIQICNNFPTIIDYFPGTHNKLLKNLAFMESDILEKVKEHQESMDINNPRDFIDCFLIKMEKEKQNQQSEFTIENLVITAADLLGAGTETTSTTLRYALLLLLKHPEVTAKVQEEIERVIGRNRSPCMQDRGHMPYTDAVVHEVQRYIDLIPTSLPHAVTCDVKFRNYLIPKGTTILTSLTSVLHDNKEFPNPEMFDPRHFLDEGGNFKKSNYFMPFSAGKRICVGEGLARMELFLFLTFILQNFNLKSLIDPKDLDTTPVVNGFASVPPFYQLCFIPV

This assay addresses Cytochrome P450 2C19 (Homo sapiens) (UniProt P33261). Description: Cytochrome panel assay with activity outcomes. As to conditions: recombinant CYP, pro-luciferin dealkylation, luminescence, p450-cyp2c19; series mostly up to 57.1 µM.
Consider `O=C(NCCc1ccccc1)N1c2ccccc2Sc2ccccc21`, for which the concentration at half-maximal activity (AC50) is 2.82 µM (active).

Regarding `COc1cc2ccccc2cc1C(=O)Nc1ccc(S(=O)(=O)Nc2cc(C)on2)cc1`, the AC50 result was “inactive”.

For the compound `Cc1cnc(CNc2ncnc3ccc(-c4ccoc4)cc23)cn1`, the AC50 result was “inactive”.

For `CC1CN(C(=O)c2cc3c(s2)CCC3)CC(C)O1` (configuration not stated), the AC50 was 14.1 µM (active).

As for `CC(C)C[C@H](NC(=O)[C@@H](O)[C@@H](N)Cc1ccccc1)C(=O)O`, the AC50 result was “inactive”.

As for `COc1cccc(/C=N/n2nnc3c(cnn3-c3ccccc3)c2=O)c1`, the AC50 result is “inactive”.

Turning to `O=C(O)Cc1ccc(NC(=O)C2CCCCC2C(=O)O)cc1` (configuration not stated), the AC50 result is “inactive”.

Consider `CS(=O)(=O)N1CCC[C@@]2(CCN(c3ccccc3)C2)C1`, for which the concentration at half-maximal activity (AC50) is 3.16 µM (active).

In the case of `C[C@@H]1C[C@H](C)CN(S(=O)(=O)c2cc(Cl)c(Oc3ccc([N+](=O)[O-])cc3Cl)c(Cl)c2)C1`, the activity, negative = inhibition was -27.5% [at 11.4 µM].

On to `CCN1C(=O)C(CC(=O)Nc2ccc(OC)cc2)N(Cc2cccs2)C1=S` (configuration not stated), for which the half-maximal activity concentration (AC50) was 0.355 µM (active).

Turning to `C#CCSc1nnc(-c2sc3ccccc3c2Cl)o1`, the AC50 entry is “inactive”.

Turning to `O=C(c1cccc(F)c1)N1CCC2(CCN(Cc3ccccc3)CC2)CC1`, the AC50 entry was “inactive”.

Turning to `O=C(NCc1ccc(Cl)cc1)c1ccc(Cl)cc1[N+](=O)[O-]`, the AC50 is 1.26 µM (active).

For the compound `CSc1nc2n(n1)C(c1cccc(F)c1)C(C(=O)Nc1ccc(C)cc1C)=C(C)N2` (configuration not stated), the AC50 result was “inactive”.

For `O=C(CN1C(=O)c2ccccc2C1=O)NCC(=O)OCC(=O)c1ccc(Br)cc1`, the AC50 result was “inactive”.

As to `Nc1ccc(S(=O)(=O)Nc2ccc(Cl)nn2)cc1`, the activity, negative = inhibition was 9.31% [at 25.6 µM].

For `Cc1ccc(Sc2c([N+](=O)[O-])ncn2C)cc1`, the AC50 was 25.1 µM (active).

On to `Cc1noc(C)c1C(=O)N1CCC[C@@]2(CCN(Cc3ccccc3)C2)C1`, for which the AC50 result is “inactive”.

With `COc1cc(C2C(C#N)=C(N)N(Nc3ccccc3)C3=C2C(=O)CC(C)(C)C3)ccc1OCc1ccccc1` (configuration not stated), the AC50 was 6.31 µM (active).

In the case of `COCCNC(=O)c1cn(Cc2c(F)cccc2Cl)nn1`, the concentration at half-maximal activity (AC50) was 14.1 µM (active).

Turning to `Cc1cc(NC(=O)CCC(=O)N(CC2CCCO2)C(C(=O)NC2CCCC2)c2cccnc2)no1` (configuration not stated), the AC50 result is “inactive”.

Consider `COc1nc(OCCNC(C)=O)nc(N(C)C)n1`, for which the AC50 result is “inactive”.

In the case of `CN1CCC[C@@H](CC2c3ccccc3Sc3ccccc32)C1`, the activity, negative = inhibition is -31.2% [at 25.6 µM].

Turning to `COc1ccc(N2C(=O)CCC(C(=O)O)C2c2ccc(F)cc2)cc1` (configuration not stated), the AC50 result was “inactive”.

Take `N#Cc1cccc(-c2cncnc2NCc2ccccc2)c1`: the AC50 is 7.94 µM (active).

For the compound `COCCNc1nc(-c2ccccc2C(F)(F)F)nc2ccccc12`, the AC50 is 20 µM (active).

`O=C(NCCC[N+]1=CC=N[C@H]1c1ccccc1)N1CCCc2nc(-c3ccc(Br)cc3)ccc21`: the activity, negative = inhibition is -32% [at 11.4 µM].

On to `CCN1C(=O)[C@H]2[C@H]3[C@H](O)[C@H](O)C/C(=N/OC[C@@H](O)[C@H]4O[C@H]5OC(C)(C)O[C@H]5[C@@H]4O)[C@@H]3CC[C@@H]2C1=O`, for which the activity, negative = inhibition was 15% [at 11.4 µM].

As to `COc1cccc(/C=N/NC(=O)C(=O)NCc2cccnc2)c1`, the AC50 result is “inactive”.

Turning to `C=CC[C@@H]1C=C[C@H](O/N=C(\C)CCN2CCc3nc(-c4ccccc4)c(-c4ccccc4)cc3C2)[C@H](CO)O1`, the activity, negative = inhibition was -25.6% [at 11.4 µM].

As for `COc1cc2c(cc1OC)-c1cc3ccc(OC)c(OC)c3c[n+]1CC2`, the AC50 entry was “inactive”.

With `O=C(CCC1CCCCC1)Nc1c2c(nn1-c1ccc(F)cc1)CS(=O)(=O)C2`, the AC50 was 15.8 µM (active).

With `O=C(COc1ccc2ccccc2c1Br)NNC(=O)Nc1ccccc1`, the AC50 was 3.55 µM (active).

As for `CO[C@H]1COC(=O)[C@@H](C)COC(=O)[C@@H](Cc2ccccc2)NC(=O)C/C=C\[C@H]1C`, the activity, negative = inhibition was 10.6% [at 11.4 µM].

For the compound `Cc1nc2cnc(Nc3ccccc3)nc2n(Cc2cccs2)c1=O`, the AC50 entry was “inactive”.

For `O=C1CC(NCCC2=CCCCC2)C(=O)N1c1cccc(Cl)c1Cl` (configuration not stated), the AC50 was 4.47 µM (active).

In the case of `CCCSc1nc(C)cc(C)c1S(=O)(=O)c1ccccc1C`, the AC50 was 2.24 µM (active).

With `CCCCCCOC(=O)C(C#N)c1nc2ccccc2nc1N1CCN(CC)CC1` (configuration not stated), the AC50 was 8.91 µM (active).

`Cc1ccc(C(=O)O/N=C/c2c(Cl)n(C)c3ccccc23)cc1`: the AC50 result is “inactive”.

As to `N#Cc1nc(-c2ccc(OCc3ccccc3)cc2)oc1NCCN1CCOCC1`, the AC50 is 5.62 µM (active).

Take `O=C(Nc1nc(-c2ccccc2)cs1)c1cccc([N+](=O)[O-])c1`: the AC50 is 1.58 µM (active).

As to `Cc1ccc(CNC(=O)CN2C(=O)COc3ccc(C)cc32)cc1`, the half-maximal activity concentration (AC50) is 2.82 µM (active).

Take `COC(=O)[C@@]1(Cc2ccc(F)cc2)[C@H]2c3cc(C(=O)N4CCCC4)n(CCc4c[nH]c5ccccc45)c3C[C@H]2CN1C(=O)c1ccccc1`: the AC50 was 10 µM (active).

For the compound `C[N+]1(C)CCC(OC(=O)C(c2ccccc2)c2ccccc2)CC1`, the AC50 entry is “inactive”.

Consider `CC[C@](N)(CCC(=O)O)C(=O)O`, for which the AC50 result is “inactive”.

On to `Cc1ccccc1-c1ccc2ncnc(NC3CC3)c2c1`, for which the AC50 was 1.26 µM (active).

As for `O=C(O)c1ccc(CSc2nc3ccccc3o2)cc1`, the AC50 was 35.5 µM (active).

For the compound `Clc1ccccc1-c1ccc2ncnc(NC3CCNCC3)c2c1`, the AC50 is 3.98 µM (active).

For `Cc1ccccc1C(=O)Nc1cccc(NC(=S)NC(=O)c2cccs2)c1`, the AC50 was 3.55 µM (active).

With `CCC(=O)NC(Nc1sc2c(c1C(=O)OC)CCCC2)(C(F)(F)F)C(F)(F)F`, the AC50 was 3.98 µM (active).

On to `CC(=O)C=NCC(=O)O`, for which the activity, negative = inhibition was -14.5% [at 11.4 µM].

As to `O=C(Cn1cccc1C(=O)c1ccccc1)NCc1cccs1`, the half-maximal activity concentration (AC50) is 2.82 µM (active).

With `CC(C)CN1CCC2(CC1)CCN(C(=O)c1csnn1)CC2`, the AC50 result is “inactive”.

Regarding `COc1c(NC(C)=O)c2ccccc2c2ccccc12`, the activity, negative = inhibition is 4.06% [at 11.4 µM].

Take `CCC(CC)c1nnc(NC(=O)COc2ccc3c(C)cc(=O)oc3c2)s1`: the AC50 result is “inactive”.

Turning to `COc1ccc(/C=N/n2cnc3c([nH]c4ccc(Br)cc43)c2=O)cc1CN1CCOCC1`, the AC50 was 3.55 µM (active).

On to `CC(C)NC(=O)N1CCC2(CC1)CCN(C(=O)c1ccncc1)CC2`, for which the AC50 result was “inactive”.

On to `CC12CCC(C(=O)O)(C/C1=N\O)C2(C)C` (configuration not stated), for which the AC50 result is “inactive”.

As to `Cc1ccc(NS(=O)(=O)c2cc(C(=O)N3CCc4ccccc4C3)ccc2Cl)cc1`, the AC50 is 1.58 µM (active).

Take `COc1ccc([C@@H]2CNC(=O)C2)cc1OC1CCCC1`: the AC50 result was “inactive”.

Regarding `Cc1cccc(NC(=O)CSc2nnc(-c3ccco3)c(-c3ccco3)n2)c1C`, the AC50 was 2.24 µM (active).

`CC[N+](CC)(CC)CCOc1ccc(/C=C\c2ccccc2)cc1`: the AC50 result was “inactive”.

In the case of `CC1=NN(c2ccccc2)C(=O)[C@@H]1N=Nc1ccc(S(N)(=O)=O)cc1`, the activity, negative = inhibition is 20.1% [at 11.4 µM].

With `Cn1ccc2cc3c(cc21)CCN3C(=O)Nc1cccnc1`, the AC50 entry was “inactive”.

As to `COC(=O)N1CCC2(CCCN(c3ccccn3)C2)CC1`, the AC50 was 3.16 µM (active).

As for `CC(C)=NOCc1ccc(-c2cc(-c3ccccc3)no2)cc1`, the activity, negative = inhibition was -13.3% [at 11.4 µM].

On to `CC1(C)O[C@H]2C[C@@H]3[C@H]4CCC5=CC(=O)CC[C@@]5(C)[C@]4(F)[C@@H](O)C[C@@]3(C)[C@@]2(C(=O)CCl)O1`, for which the AC50 entry was “inactive”.

Turning to `CS(=O)(=O)N1CCC[C@@]2(CCN(C(=O)Nc3cccc(C#N)c3)C2)C1`, the AC50 entry is “inactive”.

With `COc1cccc(Nc2ncc3nc(C)c(=O)n(CCc4ccccc4)c3n2)c1`, the AC50 entry was “inactive”.

On to `Cc1cccc(C)c1NC(=O)CN1CCN(CCCC(c2ccc(F)cc2)c2ccc(F)cc2)CC1`, for which the AC50 result is “inactive”.

With `CCn1c(COc2ccc(C)cc2)nnc1SCc1ccc(C#N)cc1`, the concentration at half-maximal activity (AC50) was 15.8 µM (active).

For the compound `O=C(c1cc(C(F)(F)F)cc(C(F)(F)F)c1)N1CCC[C@@]2(CCN(c3ncccn3)C2)C1`, the AC50 result was “inactive”.

Consider `O=C(OCCN1CCCCC1)c1c[nH]c2ccccc12`, for which the AC50 result was “inactive”.

Take `COCCNc1ccnc(-c2c(C)noc2C)n1`: the AC50 entry was “inactive”.

In the case of `COc1ccc(C(=O)N2CCC[C@@]3(CCN(c4cccc(-c5ccccc5)c4)C3)C2)cc1`, the AC50 was 7.94 µM (active).

Consider `O=C(c1sc2ccccc2c1Cl)N(Cc1ccccc1)C1CCS(=O)(=O)C1` (configuration not stated), for which the AC50 was 3.16 µM (active).

With `Cc1cccc(Oc2coc3cc(OC(=O)c4cccs4)ccc3c2=O)c1`, the AC50 was 3.98 µM (active).

With `COc1cccc(CSc2nnc(C(F)(F)F)n2Cc2ccc(F)cc2)c1`, the AC50 is 3.16 µM (active).

Regarding `O=c1[nH]c2cc(Cl)ccc2c(O)c1-c1ccc(Oc2ccccc2)cc1`, the AC50 entry was “inactive”.

Take `Cc1csc(NC(=O)CCNS(=O)(=O)c2ccc3c(c2)c(=O)n(C)c(=O)n3C)n1`: the AC50 result was “inactive”.

With `O=C(O)CCC(=O)c1ccc(Cl)cc1`, the activity, negative = inhibition was 22.7% [at 11.4 µM].

As to `Cc1cccc(CNc2ccnc(-c3ccoc3)n2)c1`, the AC50 was 10 µM (active).

For `O=C(OCC#CCSc1nnc(-c2cccc3ccccc23)o1)c1ccco1`, the AC50 is 3.16 µM (active).

For the compound `N#CCCn1c(=O)c(-c2cc(F)cc(F)c2)nc2cnc(N3CCOCC3)nc21`, the AC50 result is “inactive”.

`Cc1cc2ccccc2c[n+]1CC(O)C[n+]1cc2ccccc2cc1C`: the activity, negative = inhibition was 3.92% [at 11.4 µM].

Consider `Cc1ccccc1Oc1ncnc2sccc12`, for which the AC50 was 3.55 µM (active).

With `COc1ccc2c(=O)cc(-c3ccncc3)oc2c1OC`, the AC50 is 1.58 µM (active).

As to `COc1ccc(-n2c(=O)c(C)nc3cnc(Nc4ccccc4)nc32)cc1`, the AC50 result is “inactive”.

As to `CCn1c(SCC(=O)N/N=C/C=C\c2ccccc2[N+](=O)[O-])nnc1-c1ccccc1`, the AC50 is 14.1 µM (active).

As to `COc1ccccc1CN1CCC2(CC1)CCN(C(=O)c1cccn1C)CC2`, the AC50 entry is “inactive”.

As for `CC(=O)N1CCC2(CC1)CCN(C(c1ccccc1)c1ccccc1)CC2`, the AC50 entry is “inactive”.

With `N[C@@H](Cn1ccc(=O)n(Cc2ccccc2C(=O)O)c1=O)C(=O)O`, the AC50 was 0.1 µM (active).

As to `Cc1cc(N)n(-c2ccc3ccccc3c2)n1`, the AC50 was 25.1 µM (active).

On to `COc1ccc(C[N+](C)(C)N)cc1OC`, for which the activity, negative = inhibition is 22.8% [at 11.4 µM].

For the compound `CN(C)c1ccc(/C=C2/C(=O)Nc3ccccc32)cc1`, the AC50 result was “inactive”.

Take `CCOc1ccc(/C=C/C2=Cc3c(sc(NC(=O)CSc4n[nH]c(N)n4)c3C#N)C(C)(C)C2)cc1`: the AC50 was 10 µM (active).

For `CC1=CC(=O)N(c2cccc(C(F)(F)F)c2)C1c1ccc(Cl)cc1` (configuration not stated), the concentration at half-maximal activity (AC50) is 2.24 µM (active).
